Experimental data from PubChem BioAssay (NCATS).
Activity calls are given as the source filed them. The call rests on the fitted dose curve.

Experiment: qHTS drug screen for cell cycle checkpoint inhibitors in PARPi-resistant BRCA-mutant ovarian cancer cell lines. (AID 1963452)
Details: PEO1/OlaR viability, CellTiter-Glo luminescence, 96 h, stronger effect = lower value
Source text: Women's Malignancies Branch, Center for Cancer Research (CCR),
National Cancer Institute (NCI), National Institutes of Health (NIH), Bethesda, MD
Poly (ADP-ribose) polymerase inhibitors (PARPis) have changed the treatment paradigm in breast cancer gene (BRCA) - mutant high-grade serous ovarian carcinoma (HGSC). However, most patients eventually develop resistance to PARPis, highlighting an unmet need for improved therapeutic strategies. Using high-throughput drug screens, we identified ataxia telangiectasia and rad3-related protein/checkpoint kinase 1 (CHK1) pathway inhibitors as cytotoxic and further validated the activity of the CHK1 inhibitor (CHK1i) prexasertib in PARPi-sensitive and -resistant BRCA-mutant HGSC cells and xenograft mouse models. CHK1i monotherapy induced DNA damage, apoptosis, and tumor size reduction. We then conducted a phase 2 study (NCT02203513) of prexasertib in patients with BRCA-mutant HGSC. The treatment was well tolerated but yielded an objective response rate of 6% (1 of 17; one partial response) in patients with previous PARPi treatment. […] BRCA reversion mutation in previously PARPi-treated BRCA-mutant patients was not associated with resistance to CHK1i.
Among others, 1082 oncology drugs, both approved and investigational, were prioritized based on their status in clinical trial development. […] Drugs with average Z-AUC values less than -1.0 in all three cell lines were classified as "hits" resulting in 151 oncology drug hits. The screen also confirmed cross-resistance between olaparib and other PARPis (rucaparib, niraparib, and talazoparib) in PARPi-resistant PEO1/OlaR and PEO4.
[1] G. L. Lin, K. M. Wilson, M. Ceribelli, B. Z. Stanton, P. J. Woo, S. Kreimer, E. Y. Qin, X. Zhang, J. Lennon, S. Nagaraja, P. J. Morris, M. Quezada, S. M. Gillespie, D. Y. Duveau, A. M. Michalowski, P. Shinn, R. Guha, M. Ferrer, C. Klumpp-Thomas, S. Michael, C. McKnight, P. Minhas, Z. Itkin, E. H. Raabe, L. Chen, R. Ghanem, A. C. Geraghty, L. Ni, K. I. Andreasson, N. A. Vitanza, K. E.Warren, C. J. Thomas, M. Monje, Therapeutic strategies for diffuse midline glioma from high-throughput combination drug screening. Sci. Transl. Med. 11, (2019).
[2] T. M. Yamamoto, A. McMellen, Z. L. Watson, J. Aguilera, R. Ferguson, E. Nurmemmedov, T. Thakar, G. L. Moldovan, H. Kim, D. M. Cittelly, A. M. Joglar, E. P. Brennecke, H. Wilson, K. Behbakht, M. J. Sikora, B. G. Bitler, Activation of Wnt signaling promotes olaparib resistant ovarian cancer. Mol. Carcinog. 58, 1770 - 1782 (2019).
PROTOCOL TABLE (as described by Inglese J, Shamu CE and Guy RK. 2007)
SEQUENCE No. (e.g., 1, 2, 3, etc.); […] (e.g., Cells, Incubation, Reagent, etc.); VALUE; DESCRIPTION.
1; Compounds; 20nL; 1536-well white tissue culture-treated plates.
2; Cells; 5 uL; PEO1, PEO4, and PEO1/OlaR cells at 600 cells per well.
3; Incubation; 96 hr; 37C, 95% humidity, 5% CO2.
4; Reagent; 3 uL; CellTiter-Glo (Promega).
5; Incubation; 15 min; room temperature.
6; Detection; Luminescence, PHERAstar (BMG Labtech) plate reader.
NOTES (numbers refer to Sequence numbers above)
1. MIPE 5.0 compounds were acoustically dispensed by Echo Acoustic Liquid Handler (Beckman Coulter Life Sciences). Each compound was plated at an 11-point concentration range with 1:3 dilution. Bortezomib, a proteasome inhibitor (final concentration, 20 uM), was used as a positive.
2. PEO1, PEO4, and PEO1/OlaR were trypsinized and dispensed in 5 uLof growth medium using a Multidrop Combi dispenser at a density of 600 cells per well to allow compounds to be present during the exponential growth phase.
3. Plates were incubated for 96 hours at standard incubator conditions and covered by a stainless steel gasketed lid to prevent evaporation.
4. Three microliters of CellTiter-Glo (Promega) were added to each well.
5. Plates were incubated at room temperature for 15 min with a stainless-steel lid in place.
6. Luminescence readings were taken using PHERAstar (BMG Labtech). […]

[1] = measured here: PEO1 parental Z-AUC

| SMILES | Z-AUC | Z-AUC [1] | Z-AUC (measured here: PEO4 Z-AUC) |
| --- | --- | --- | --- |
| CCN[C@H]1C[C@H](C)S(=O)(=O)c2sc(S(N)(=O)=O)cc21 | 1.11 (inactive) | 0.588 | 0.622 |
| Cc1nnc(C(=O)NC(C)(C)c2nc(C(=O)NCc3ccc(F)cc3)c(O)c(=O)n2C)o1 | -0.384 (inactive) | -0.195 | -0.396 |
| COCCCOc1cc(C[C@@H](C[C@H](N)[C@@H](O)C[C@H](C(=O)NCC(C)(C)C(N)=O)C(C)C)C(C)C)ccc1OC | 1.16 (inactive) | 1.52 | 1.51 |
| NS(=O)(=O)c1cc2c(cc1Cl)NC(C(Cl)Cl)NS2(=O)=O (configuration not stated) | 0.208 (inactive) | 0.729 | 0.959 |
| CN(Cc1cc(Br)cc(Br)c1N)C1CCCCC1 | 1.09 (inactive) | 1.12 | 1.04 |
| CC(C)(C)C(=O)OCOP(=O)(COCCn1cnc2c(N)ncnc21)OCOC(=O)C(C)(C)C | 0.383 (inactive) | 0.013 | -0.0203 |
| Cc1nnc(NS(=O)(=O)c2ccc(N)cc2)s1 | 1.31 (inactive) | 0.997 | 1.46 |
| CN(C)CCc1c[nH]c2ccc(CS(=O)(=O)N3CCCC3)cc12 | 1.7 (inactive) | 1.58 | 1.04 |
| O=C(O)c1ccc(-n2nc(-c3ccccc3O)nc2-c2ccccc2O)cc1 | 0.434 (inactive) | -0.254 | -0.47 |
| COC(=O)Nc1nc2ccc(Sc3ccccc3)cc2[nH]1 | -0.927 (inactive) | -0.935 | -0.94 |
| COC(c1ccccc1)(c1ccccc1)[C@H](Oc1nc(C)cc(C)n1)C(=O)O | 1.02 (inactive) | 1.24 | 1.24 |
| CC(C)(C#N)c1cc(Cn2cncn2)cc(C(C)(C)C#N)c1 | 1.1 (inactive) | 1.39 | 1.04 |
| CC[C@H](NC(C)C)[C@H](O)c1ccc(O)c2[nH]c(=O)ccc12 | -0.979 (inactive) | 0.0863 | 0.0233 |
| CO[C@@H]1[C@@H](OC(N)=O)[C@@H](O)[C@H](Oc2ccc3c(O)c(NC(=O)c4ccc(O)c(CC=C(C)C)c4)c(=O)oc3c2C)OC1(C)C | -0.0911 (inactive) | 0.276 | 0.63 |
